Bioassay records from PubChem.
Only some compounds are listed: those with a hit (about 12% of all), similar ones and a draw of the others.
Sfp PPTase inh: inhibitors of Bacillus subtilis Sfp phosphopantetheinyl transferase | Biochemical Sfp PPTase activity, qHTS | Potency, µM, usual class: inhibitors | 310,000 compounds, 3.5% hits | AID 1490;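 also: the enzyme is Sfp with the accession as filed and its product quenches rhodamine fluorescence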
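Compounds were incubated with enzyme (final 15 nM) for 15 min at room temperature before substrate addition started the reaction. Fluorescence at 525 nm excitation, 598 nm emission was recorded immediately and after 30 minutes.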
PLK1 PBD inh: inhibitors of human PLK1 polo-box domain binding | P53350 | Plk1 PBD binding of FITC phosphopeptide, fluorescence polarization | Potency, µM, hits mostly inhibitors | 360,000 compounds, 2.8% hits; also: series mostly up to about 57 µM; nearly all actives have a fitted effect of over 65% in size
G9a inh: inhibitors of human histone lysine methyltransferase G9a | G9a H3K9 monomethylation, AlphaScreen, 2 h | Potency, µM (top dose mostly 102 µM), usual class: inhibitors | 350,000 compounds, 8.8% hits | AID 504332; also: nearly all actives have a fitted effect of over 75% in size
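G9a (20 nM) was preincubated 15 min with compound, then reacted 2 h at room temperature with 500 nM biotin-H3K9 peptide and 20 µM SAM. Monomethyl-H3K9 detected by AlphaScreen using anti-H3K9me1 antibody.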
HP1b chromo inh: HP1-beta chromodomain-methylated histone interaction inhibition | AlphaScreen HP1-beta / biotin-H3K9me3 peptide binding | Potency, µM (top dose mostly 114 µM), actives largely listed as inhibitors | P83916 | AID 540317 | 390,000 compounds, 0.56% hits; also: nearly all actives have a fitted effect of over 70% in size
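Compound inhibition of the preformed complex between 50 nM HP1-beta and 50 nM biotinylated H3K9me3 peptide was read by AlphaScreen. Buffer was PBS pH 7.4 with 0.01% Tween-20. Incubations ran 30 min at room temperature, with 10 ug/mL donor/acceptor beads.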
BAZ2B inh: blocks human BAZ2B; Potency, µM (doses to about 114 µM), usual class: inhibitors; Q9UIF8; AID 504333; AlphaScreen BAZ2B-H3K14Ac peptide displacement; 360,000 compounds, 4.4% hits; also: nearly all actives have a fitted effect of over 60% in size
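AlphaScreen displacement of biotin-H3(5-23)K14Ac peptide (50 nM final) from BAZ2B (50 nM final) in PBS pH 7.4, 0.01% Tween-20; complex preformed 30 min RT, then compounds (top 110 uM) 30 min RT, beads 20 min dark.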
JMJD2A Tudor: JMJD2A Tudor domain (human) inhibition; O75164; AlphaScreen JMJD2A-Tudor / H3K4me3 peptide binding; Potency, µM (doses to about 114 µM), usual class: inhibitors; 390,000 compounds, 4.4% hits; AID 504339; also: nearly all actives have a fitted effect of over 50% in size
Of the large screens only hits and unclear results are named; the others gave an inactive call. Calls follow the shape of the dose curve; as a rule, active = well fitted curve in the direction sought with a large enough effect; inconclusive = small, poorly fitted or top-dose-only effect, or another doubt; inactive = no such curve, though single readings can be large; an effect the other way counts as inactive or inconclusive.

Cc1cc(N2C(=O)C(O)=C(C(=O)c3cc4ccccc4o3)C2c2ccc(Br)cc2)no1 (centres undefined)	PLK1 PBD inh 21µM, G9a inh 1.6µM, BAZ2B inh inconclusive, JMJD2A Tudor inconclusive
COC(=O)c1cc(NC(=O)[C@H](CCS(C)(=O)=O)N2Cc3ccccc3C2=O)cc(C(=O)OC)c1	none (no result: Sfp PPTase inh, PLK1 PBD inh)
CN(Cc1ccco1)c1nc(-c2cccnc2)nc2ccccc12	none (no result: PLK1 PBD inh, HP1b chromo inh, BAZ2B inh, JMJD2A Tudor)
CCOc1ccc(-c2[nH]ncc2-c2ccccc2)c(O)c1	BAZ2B inh inconclusive (no result: G9a inh)
CCC(=O)Nc1nc(C)c(-c2csc(Nc3ccccn3)n2)s1	Sfp PPTase inh inconclusive, G9a inh 40µM, BAZ2B inh 40µM, JMJD2A Tudor inconclusive
N#Cc1cc(-c2ccccc2)oc1/N=C/c1ccccc1O	G9a inh inconclusive, JMJD2A Tudor 79.4µM
CC(C)c1ccc(NC(=O)Cn2c(=O)oc3cc(S(=O)(=O)N4CCCC4)ccc32)cc1	none (no result: Sfp PPTase inh, PLK1 PBD inh)
COc1ccc(-c2cnc(C)o2)cc1S(=O)(=O)Nc1ccc(NC(C)=O)cc1	none (no result: Sfp PPTase inh, PLK1 PBD inh)
O=C(O)Cc1sc(N/N=C\c2ccccc2)nc1-c1ccccc1	Sfp PPTase inh 40µM, PLK1 PBD inh 12µM, G9a inh 3.2µM, BAZ2B inh inconclusive, JMJD2A Tudor inconclusive
COc1ccc(NC2CC(=O)N(c3cccc(C)c3)C2=O)cc1 (centres undefined)	none
CN(C)c1ccc(N2CN=C3SCC(=O)N3C2)cc1	Sfp PPTase inh inconclusive, G9a inh inconclusive, HP1b chromo inh 56µM, BAZ2B inh 25µM, JMJD2A Tudor 50µM
CCOCC	none (no result: PLK1 PBD inh, G9a inh, HP1b chromo inh, BAZ2B inh, JMJD2A Tudor)
CC(=O)Cc1cc(=O)c2c(C)cc(O)c(C3OC(CO)C(O)C(O)C3O)c2o1 (centres undefined)	none
CN(C)CCn1c(=O)n(Cc2ccccc2)c(=O)c2c3c(sc21)CCCCC3	G9a inh 50µM, HP1b chromo inh inconclusive, BAZ2B inh inconclusive, JMJD2A Tudor 40µM
c1csc(-c2nc(N3CCOCC3)c3ccccc3n2)c1	none
COc1cc(C)c(/C=C/C(C)=C/C=C/C(C)=C/C(=O)O)c(C)c1C	PLK1 PBD inh 30µM, G9a inh inconclusive, JMJD2A Tudor 56µM (no result: BAZ2B inh)
Cc1ccc2cc(CN(C)C(=O)c3cccc(Cl)c3)c(=O)[nH]c2c1	none (no result: Sfp PPTase inh, PLK1 PBD inh)
CCCOC(=O)c1c(-c2ccc(OC)cc2)oc2ccc(-c3ccc(OC)nc3)cc12	PLK1 PBD inh 38µM, G9a inh inconclusive
Oc1ccccc1C=NNC(=S)Nc1ccc(F)cc1	JMJD2A Tudor 56µM (no result: Sfp PPTase inh, G9a inh, BAZ2B inh)
Cc1ccccc1OCCn1c(=S)[nH]c2ccccc21	G9a inh 40µM
Oc1c(C(c2ccccc2)N2CCC(O)CC2)sc2nc(-c3ccco3)nn12 (centres undefined)	none (no result: Sfp PPTase inh, PLK1 PBD inh)
O=C1NC(c2cccc3ccccc23)Nc2ccccc21 (centres undefined)	none (no result: Sfp PPTase inh, G9a inh, BAZ2B inh)
Fc1ccc(NC(=S)Nc2nccs2)cc1	Sfp PPTase inh inconclusive, PLK1 PBD inh inconclusive, G9a inh inconclusive
CCOc1ccc(-c2cc(C(=O)Oc3ccc(C#N)cc3)no2)cc1	none (no result: Sfp PPTase inh, PLK1 PBD inh)
CCOc1ccccc1-c1nnc2n1N=C(c1cc(OC)ccc1OC)CS2	none (no result: PLK1 PBD inh, G9a inh, HP1b chromo inh, BAZ2B inh)
COc1cc(NC2c3ccccc3C(=O)N2Cc2ccc3c(c2)OCO3)cc(OC)c1 (centres undefined)	G9a inh 50µM, BAZ2B inh inconclusive, JMJD2A Tudor inconclusive
CCN(CC)C(=O)COC(=O)c1cc(-c2ccco2)nc2ccccc12	PLK1 PBD inh inconclusive, G9a inh 4µM, HP1b chromo inh inconclusive, BAZ2B inh 22µM, JMJD2A Tudor 56µM
CC(=O)N1c2c(cc(Br)cc2S(=O)(=O)NCc2ccccc2Cl)CC1C (centres undefined)	none (no result: Sfp PPTase inh, PLK1 PBD inh)
O=c1c2cc(O)c(O)cc2oc2cc(O)c(C3OC(CO)C(O)C(O)C3O)c(O)c12 (centres undefined)	G9a inh 2.8µM, HP1b chromo inh inconclusive, BAZ2B inh 13µM, JMJD2A Tudor 7.9µM
Oc1ccc(N2CCN(Cc3ccc(OCCCN4CCCCC4)cc3)CC2)cc1	Sfp PPTase inh inconclusive, G9a inh 10µM, HP1b chromo inh 40µM, BAZ2B inh 10µM, JMJD2A Tudor 50µM
C[C@@H]1NC(=O)[C@H](CCC(N)=O)NC(=O)c2cc([N+](=O)[O-])cc(I)c2NCC[C@@H](C(N)=O)NC1=O	G9a inh 11µM, BAZ2B inh inconclusive
CCOC(=O)c1ccc(S(=O)(=O)Nc2cc(S(=O)(=O)N3CCOCC3)ccc2O)cc1	PLK1 PBD inh 5.3µM, HP1b chromo inh inconclusive, JMJD2A Tudor inconclusive (no result: Sfp PPTase inh, G9a inh, BAZ2B inh)
CCc1cccc(NC(=O)C2CCCN(c3ncnc4onc(-c5ccc(F)cc5)c34)C2)c1 (centres undefined)	none (no result: Sfp PPTase inh, PLK1 PBD inh)
